The results in this text go back to PubChem BioAssay AID504727 (Broad Institute, 2011).

A number with no mark means an inactive call. Calls of active or inactive are those of the source.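 The calls were made as follows: active = fitted half-maximal concentration AC50 at or below ten times the highest valid tested dose, with signal falling as DNA is displaced (actives reach about 34 µM in these data); inconclusive = flat fit at moderate signal loss, or poor fit quality; inactive = the rest, including signal rising instead of falling.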

The nature of the experiment: DNA intercalators displacing acridine orange, dose response, artefact control for KSHV LANA DNA-binding inhibitor project, biochemical, fluorescence polarization, cherry-picked samples, set 2 (AID 504727).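 As to activity change, negative = DNA displacement: 0% = median of neutral control wells and -100% = mitoxantrone positive control wells.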 The settings on record: AC50: Acridine orange-DNA displacement; series mostly up to 35 µM; activity change, negative = DNA displacement: at the top concentration.
For the compound `Cc1cc2nc(SCCN3CCOCC3)[nH]c2cc1C`, the “activity change, negative = DNA displacement” value (shortened to “activity change”) was 1.2%.

Regarding `COc1ccc(Br)cc1CNC(=O)CCCc1cn(C)c2ccccc12`, the “activity change” value was 10.9%. `Cc1c(C)n(CCC(=O)O)c2ccccc12`: the “activity change” value is -0.566%. On to `CCn1c(SCc2nc3sc(C(=O)O)c(C)c3c(=O)[nH]2)nc2ccccc21`, for which the “activity change” value was -11%. On the same count and under the same terms, the value for `COc1cccc(NC(=O)CN(C)C(=O)c2cc3ccccc3cc2OC)c1` was 4.45%; that for `CN(C)CCCNC(=O)c1ccccc1Oc1ccccc1` was -0.636%; that for `COc1ccc(CNC(=O)C2CCC(CNC(=O)[C@@H]3Cc4ccccc4CN3)CC2)cc1` (stereo partly drawn) was 2.09%. `C=CCOC(=O)C1=C[C@H](c2csc3ccccc23)C[C@H](OCc2ccc(CO)cc2)O1`: the “activity change” value is 3.64%. Take `CN(C)c1ccc(/C=N/N(CCO)C2=NS(=O)(=O)c3ccccc32)cc1`: the AC50 is 4.28 µM (active). In the case of `CC1CC(C)(C)NC(=S)N1CC(=O)N(C)Cc1ccccc1` (stereo not drawn), the “activity change” value is -1.12%.

In the case of `Nc1ccc(-c2c3ccc(=O)cc-3oc3cc(O)ccc23)cc1C(=O)O`, the AC50 is 1.07 µM (active). In the case of `Cc1nn(Cc2c(F)c(F)c(F)c(F)c2F)c(C)c1NC(=O)c1ccnn1C`, the “activity change” value is -16.1%. On to `CCNc1ccc2noc3c2c1C(=O)c1ccccc1-3`, for which the AC50 is 0.935 µM (active). In the case of `O=C1c2cccc3c(O)ccc(c23)C(=O)N1Cc1ccco1`, the half-maximal activity concentration (AC50) was 1.19 µM (active). As to `OCCN(CCO)c1nc(N2CCCCC2)c2nc(N(CCO)CCO)nc(N3CCCCC3)c2n1`, the AC50 was 8.59 µM (active). Consider `CCN(CC)CCN1C(=O)c2cccc3cc(N)cc(c23)C1=O`, for which the AC50 was 17 µM (active). Turning to `Fc1ccc(-c2cc(C(F)(F)F)nc(-n3cc(Cl)cn3)n2)cc1`, the “activity change” value was 5.26%. Turning to `CSCCC(NC(=O)c1ccccc1Cl)C(=O)N1CCCC(C)C1` (stereo not drawn), the “activity change” value is 2.53%. In the case of `COc1ccccc1CNC(=O)CCS(=O)(=O)c1cccs1`, the “activity change” value was -4.89%. As for `O=C(/C=C\c1ccccc1)Oc1cccc2cccnc12`, the “activity change” value is -4.77%.

For the compound `O=C1C(=Cc2ccco2)CCC1=Cc1ccco1`, the “activity change” value was 2.6%.

Turning to `O=C1c2ccccc2C(=O)N1Cc1ccc2c(c1)OCO2`, the “activity change” value is 3.36%.

As to `CC(C)[C@H](NC(=O)c1ccccc1F)C(=O)NC1CCCCCCC1`, the “activity change” value was 4.11%. As to `O=S(=O)(O)c1cc(O)c2cc(Nc3ccccc3)ccc2c1`, the “activity change” value is 6.99%. `COc1ccc(C2C(C(=O)c3cccs3)=C(O)C(=O)N2c2nncs2)cc1` (stereo not drawn): the AC50 was 3.42 µM (active). Regarding `CN1C(=O)NC(c2ccccc2[N+](=O)[O-])C2=C1CCCC2=O` (stereo not drawn), the AC50 was 29.7 µM (active).

As to `FC(F)(F)c1nnc(-c2ccccc2)nc1N1CCCC1`, the “activity change” value was 2.74%.

`O=C1c2ccccc2C(=O)C1c1ccccn1`: the “activity change” value is -2.43%. With `O=c1ccc2c(-c3ccccc3S(=O)(=O)O)c3ccc(O)c(O)c3oc-2c1O`, the “activity change” value was -1.5%. Take `COC(=O)C1=COC(C)C2CN3CCc4c([nH]c5ccccc45)C3CC12` (stereo not drawn): the “activity change” value was 0.065%. `CCC(Sc1ncccc1C(=O)O)C(=O)N1CCCC1` (stereo not drawn): the “activity change” value was 6.54%. Regarding `CSc1n[nH]c(=O)n1-c1cccc(Cl)c1`, the “activity change” value is 4.23%.

Regarding `CCc1noc(C)c1C(=O)NCCc1c[nH]c2ccccc12`, the “activity change” value was -5.51%. Consider `CC(C)Cn1c(N)c(C(=O)CSc2nnc(-c3ccco3)n2C)c(=O)n(C)c1=O`, for which the “activity change” value was 0.267%. Turning to `Nc1cc(N)nc(SCC(=O)N2CCCCC2)n1`, the “activity change” value is 3.31%. Take `CCNc1nc(NC(C)C)nc(NS(=O)(=O)c2ccc(N)cc2)n1`: the “activity change” value was 4.91%.

For the compound `CC(C(=O)O)N1C(=O)/C(=C/C=C/c2ccco2)SC1=S` (stereo not drawn), the “activity change” value was 14.1%.

Consider `O=C(c1cccc(S(=O)(=O)NCc2ccccc2)c1)N1CCN(c2ccccc2Cl)CC1`, for which the “activity change” value was 0%.
